Measurements: PubChem BioAssay AID763 (NMMLSC, 2007)
Values without a mark were called inactive. How the calls were made is not given here.

Molecular target: fMet-Leu-Phe receptor (Homo sapiens) (UniProt P21462)
Assay: human FPR1 ligand displacement single-point test – cell-based, single concentration, selectivity assay for FPRL1 ligand SAR project, SAR follow-up (AID 763)
Conditions: FPR1-expressing cells, fluorescent ligand binding inhibition, active compounds read high; at 5.4 µM unless noted

Chain of fMet-Leu-Phe receptor (Homo sapiens) (P21462 whole entry, looked up): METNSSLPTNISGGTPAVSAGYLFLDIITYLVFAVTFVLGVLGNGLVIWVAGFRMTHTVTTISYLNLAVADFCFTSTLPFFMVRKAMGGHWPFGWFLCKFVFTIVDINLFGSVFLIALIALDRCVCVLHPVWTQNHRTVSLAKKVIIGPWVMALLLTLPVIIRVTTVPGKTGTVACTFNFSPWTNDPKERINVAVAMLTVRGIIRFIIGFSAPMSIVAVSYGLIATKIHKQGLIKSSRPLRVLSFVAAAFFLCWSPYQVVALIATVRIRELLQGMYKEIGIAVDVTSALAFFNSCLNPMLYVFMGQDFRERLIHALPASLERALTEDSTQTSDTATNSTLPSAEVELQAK

Row | Compound | inhibition
1 | CC(=O)N1CCN(c2nc(-c3ccccc3)c3cc(C)ccc3n2)CC1 | -0.1% [at 6.4 µM]
2 | COc1ccc(-c2cn3cccnc3n2)cc1NC(=O)c1ccc(Br)cc1 | -0.1% [at 5.3 µM]
3 | Clc1cccc(-c2nc(N3CCN(c4ccccn4)CC3)nc3c2COc2ccccc2-3)c1 | 1.7% [at 4.9 µM]
4 | O=C(c1cccc(F)c1)N1CCN(c2nc(-c3ccc(F)cc3)cc(C(F)(F)F)n2)CC1 | -0.1% [at 5 µM]
5 | COc1cccc(-c2cc(C(F)(F)F)nc(N3CCN(Cc4ccccc4)CC3)n2)c1 | -16.6% [at 5.2 µM]
6 | FC(F)(F)c1cc(-c2ccccc2)nc(N2CCN(c3ccccc3)CC2)n1 | 2.9% [at 5.8 µM]
7 | Cc1ccc2nc(N3CCN(C(=O)CCC(=O)O)CC3)nc(-c3ccccc3)c2c1 | 5.7% [at 5.5 µM]
8 | COc1ccc(-c2cn3cccnc3n2)cc1NC(=O)c1ccccc1C(F)(F)F | -3.2%
9 | COc1cccc(-c2cc(C(F)(F)F)nc(N3CCN(c4ccc(F)cc4)CC3)n2)c1 | 1.7% [at 5.1 µM]
10 | CCOc1cc(C(=O)Nc2cc(-c3cn4cccnc4n3)ccc2OC)cc(OCC)c1OCC | 0% [at 4.7 µM]
11 | CCC(=O)Nc1cccc(-c2nc3ncccn3c2C)c1 | 5.6% [at 7.9 µM]
12 | COc1ccc(-c2cn3cccnc3n2)cc1NC(=O)CCCc1ccccc1 | -0.5% [at 5.8 µM]
13 | O=C(c1ccc(Cl)cc1)N1CCN(c2nc(-c3ccccc3)c3ccccc3n2)CC1 | -1.9% [at 5.2 µM]
14 | CCOC(=O)N1CCN(c2nc(-c3ccc(Cl)cc3)cc(C(F)(F)F)n2)CC1 | -2.8%
15 | O=C(N1CCN(c2nc(-c3ccccc3)c3cc([N+](=O)[O-])ccc3n2)CC1)C(F)(F)F | -1.2% [at 5.2 µM]
16 | COc1cccc(-c2cc(C(F)(F)F)nc(N3CCN(C(c4ccccc4)c4ccccc4)CC3)n2)c1 | 2.6% [at 4.4 µM]
17 | CCOC(=O)N1CCN(c2nc(-c3ccccc3)c3cc(C)ccc3n2)CC1 | -2.1% [at 5.9 µM]

Row | Compound | inhibition
18 | Cc1ccc2nc(N3CCN(C(=O)CC4(CC(=O)O)CCCC4)CC3)nc(-c3ccccc3)c2c1 | 0.5% [at 4.7 µM]
19 | COc1ccc(C2CC(=O)c3cnc(N4CCN(Cc5ccc6c(c5)OCO6)CC4)nc3C2)cc1OC (stereo not drawn) | -0.9% [at 4.4 µM]
20 | Clc1ccccc1-c1nc(N2CCN(c3ccccc3)CC2)nc2ccc(Br)cc12 | 1.5% [at 4.6 µM]
21 | COc1ccc(C(=O)Nc2cc(-c3cn4cccnc4n3)ccc2OC)cc1 | 3.4% [at 5.9 µM]
22 | Cc1ccc(C(=O)N2CCN(c3nc(-c4ccccc4)c4cc(Br)ccc4n3)CC2)cc1 | -4.3% [at 4.6 µM]
23 | O=C(O)CCCC(=O)N1CCN(c2nc(-c3ccccc3)c3cc(Br)ccc3n2)CC1 | -1.2% [at 4.6 µM]
24 | Cc1ccccc1C(=O)N1CCN(c2nc(-c3ccccc3)c3cc(Cl)ccc3n2)CC1 | -3.4% [at 5 µM]
25 | COc1ccccc1N1CCN(c2nc(-c3ccc(F)cc3)cc(C(F)(F)F)n2)CC1 | -1.1% [at 5.1 µM]
26 | CC1(C)CC(=O)c2cnc(N3CCN(Cc4ccc5c(c4)OCO5)CC3)nc2C1 | 11.3% [at 5.6 µM]
27 | COc1ccc(C2CC(=O)c3cnc(N4CCN(Cc5ccc6c(c5)OCO6)CC4)nc3C2)c(OC)c1 (stereo not drawn) | -4.7% [at 4.4 µM]
28 | COc1ccc(-c2cn3cccnc3n2)cc1NC(=O)c1ccccc1Cl | -3.1% [at 5.9 µM]
29 | COc1ccccc1-c1cc(C(F)(F)F)nc(N2CCN(Cc3ccccc3)CC2)n1 | 1.1% [at 5.2 µM]
30 | Fc1ccc(-c2cc(C(F)(F)F)nc(N3CCN(C(c4ccccc4)c4ccccc4)CC3)n2)cc1 | 1.3% [at 4.5 µM]
31 | Clc1cccc(-c2nc(N3CCN(c4ccccc4)CC3)nc3c2COc2ccccc2-3)c1 | -0.5% [at 4.9 µM]
32 | O=C(O)CCC(=O)N1CCN(c2nc(-c3ccccc3)c3cc(Br)ccc3n2)CC1 | -0.5% [at 4.7 µM]
33 | CN1CCN(c2nc(-c3ccccc3)cc(C(F)(F)F)n2)CC1 | -5.9% [at 6.9 µM]
